Source: PubChem BioAssay
Shown are actives, neighbours in structure and some others; about 2.7% of the full set was active somewhere.
HIF-2a inh: inhibitors of HIF-2a. 786-0 RCC cells HIF-2a reporter, luciferase luminescence, overnight. AID 624352. inhibition, % at 18.8 µM. 0.72% of 360,000 active;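 active = inhibition of the luminescence signal of 40% or more relative to plate controls, in a single-dose primary screen at 18.75 µM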
MITF TRPM1 inh: reduces MITF-dependent TRPM1 promoter luciferase signal; SK-MEL-5 TRPM1 promoter luciferase, 24 h; inhibition, % at 12.5 µM; 0.83% of 330,000 active; AID 488899;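 active = mean inhibition across replicates of 60% or more, whatever share of single replicates reaches that level; inconclusive = some that reach 60%, reason not given; inactive = mean inhibition across replicates below 60%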
Peg3 promoter: Peg3 promoter activity inhibition. 1.7% of 360,000 active. inhibition, % at 20 µM. AID 588405. HeLa PEG-Prom luciferase reporter, luminescence, overnight;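 active = inhibition of at least 50% at 20 µM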
CF NFkB block: blocks PAF-induced NF-kB reporter in cystic fibrosis cells. inhibition, % at 5 µM. KKLEB NF-kB-GFP reporter, GFP fluorescence overnight. 0.86% of 360,000 active;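 active = at least 50% inhibition at 5 µM, scaled per plate between neutral and stimulator controls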;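 also: PAF is a Pseudomonas aeruginosa culture filtrate used as stimulus; plate controls were PAF-stimulated DMSO wells for no effect and unstimulated DMSO wells for full effect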
KKLEB tox: counter-screen for CF NF-kB inhibitors: cytotoxicity. AID 602141. activity change (cytotoxicity), % at 5 µM. KKLEB CF airway cells viability, ATPlite luminescence, overnight; hits give low values; cells stimulated with P. aeruginosa culture filtrate. 0.36% of 360,000 active;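 active = corrected activity change at or below -50% at 5 µM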
Shn3 3UTR inh: Schnurri-3 reporter inhibition in Clone20 osteoblasts | Clone20 osteoblast Shn3 3'UTR firefly luciferase, 24 h | inhibition, % at 12.5 µM | 0.52% of 360,000 active | AID 588674;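 active = mean inhibition of at least 75% with every replicate also reaching 75%; inconclusive = mean inhibition at least 75% but some replicate below; inactive = mean inhibition below 75%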;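 also: 0% = median of neutral control wells and 100% = pilot-screen positive control compound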
Numbers without * were called inactive; u = inconclusive; x = not tested or not shown.

SMILES	HIF-2a inh	MITF TRPM1 inh	Peg3 promoter	CF NFkB block	KKLEB tox	Shn3 3UTR inh
COc1ccc(NC(=O)c2ccc(S(=O)(=O)N3CCCC3)cc2)cc1OC	-2	3	10	-3	7	-14
Cn1c2ccccc2c(=O)c2cc(C#CC3(O)CCCCC3)ccc21	11	28	43	-133	-72*	31
CC(Nc1nc(N2CCCCC2)nc2ccccc12)c1ccccc1 (centres undefined)	25	6	68*	29	-39	44
COc1ccc(C(=O)O)cc1NC(=S)NC(=O)/C=C/c1ccc(C(C)C)cc1	-40	-22	-15	9	1	-7
O=[N+]([O-])c1cc(Br)c2nsnc2c1N1CCOCC1	19	10	18	15	11	-7
COc1ccc(/C=C/C(=O)Oc2ccc(/C=N/NC(=O)c3ccncc3)cc2)cc1	37	-3	11	5	-14	7
O=C(Nc1cc(Cl)ccc1-n1cncn1)c1ccc([N+](=O)[O-])s1	25	62*	37	-21	2	60
CC(=O)N(CN1C(=O)CCC1=O)c1ccc(Cl)c(Cl)c1	16	30	51*	-12	15	19
NC1=NC[C@H](c2ccccc2)N1CCCCC1CCCCC1	7	15	100*	5	-26	82
COc1ccc(C2N(C(=O)CN3CCCC3)CCCN2S(=O)(=O)c2ccccc2)cc1 (centres undefined)	13	2	-2	-2	2	-5
COc1ccc(CC(N)c2csc(NC(=O)Nc3ccccc3Oc3ccccc3)n2)cc1 (centres undefined)	4	x	98*	20	-16	15
COc1ccc(O)c(/C=N/NC(=O)c2ccc(CSc3nc(C)cc(C)n3)cc2)c1	21	x	38	15	-4	88*
Cc1c(C#N)c(NC(=O)CCl)n(Cc2cccs2)c1C	30	77*	50	24	-28	97*
CCOc1ccc(-c2[nH]ncc2-c2ccc(Cl)cc2)c(O)c1	5	5	55*	10	-9	-32
CC1(C)CCN2CCC(C)(C)c3c(O)ccc1c32	15	64*	48	23	-10	58
Cc1[nH]n2c(=O)cc(-c3ccc([N+](=O)[O-])cc3)nc2c1-c1ccccc1	13	-4	58*	22	-11	-5
CCn1c(C(=O)O)c(CC(=O)Nc2ccccc2OC)c2ccccc21	11	6	8	5	4	-6
CCNc1oc(-c2ccccc2F)nc1S(=O)(=O)c1ccccc1	8	2	8	-3	5	10
O=C(CCN1C(=O)/C(=C\c2ccccc2F)SC1=S)Nc1ccc(C(=O)O)c(O)c1	-6	-3	4	-31	1	4
Cc1ccc(-c2csc3nc4c5ccccc5c(NCCCN(C)C)nn4c(=O)c23)cc1	-8	85*	109*	11	-60*	25
CCCC/C=C1/CCC(CN(C)C)C1=O (centres undefined)	-5	75*	98*	-24	12	1
COc1cc2c3nnc(-c4ccc(F)cc4)c-3cn(Cc3ccccc3F)c2cc1OC	26	92*	110*	-63	0	24
Cc1cccc(C(=O)NCC(=O)N2CCN(c3ccccn3)CC2)c1	-53	-7	-46	-3	0	-12
S=C(NCc1ccccc1)C(=S)NCc1ccccc1	-81	7	-37	6	-15	19
COc1ccc(C(CCN2CCCC(C)C2)c2c(OC)cc(OC)c3c(-c4ccccc4)cc(=O)oc23)cc1 (centres undefined)	10	42	65*	3	-14	13
SMILES	HIF-2a inh	MITF TRPM1 inh	Peg3 promoter	CF NFkB block	KKLEB tox	Shn3 3UTR inh
CCOc1ccc(/C=C2\SC(=S)N(CCC(=O)N(CCO)c3ccccc3)C2=O)cc1	57*	35	-6	6	-1	-27
CN(Cc1ccc(C(C)(C)C)cc1)C(=O)C1CSC2(C)CCC(=O)N12 (centres undefined)	6	8	8	-1	-5	-5
O=c1c2ccccc2sc2ccc(NCCCN3CCOCC3)cc12	-257	-73	-275	-72	11	-106
CCOc1cc2c(c3c1C(c1ccccc1)N(S(=O)(=O)c1ccc(C)cc1)C3)C(=O)C=CC2=O (centres undefined)	68*	x	101*	56*	-67*	99*
O=C(Nc1ccc2nc(-c3cccs3)[nH]c2c1)c1cccs1	-201	-65	-229	10	3	-21
O=C1CCCC(=O)N1c1ccc(O)cc1	-1	10	-4	-4	-9	4
COc1ccc2[nH]c(C(=O)N/N=C/c3ccc(O)cc3O)cc2c1	-6	59	39	24	4	89*
O=C1c2[nH]nc(-c3ccccc3O)c2C(c2cccc(Cl)c2)N1Cc1ccco1 (centres undefined)	31	8	60*	6	-1	-5
CC(=O)N1CCN(C(=O)c2cccc(S(=O)(=O)NCc3ccccc3)c2)CC1	4	4	-16	-11	6	-13
COc1ccc(S(=O)(=O)CC(=O)c2cc3cc(Br)ccc3oc2=O)cc1	22	-2	-9	-23	14	5
COc1ccc(/C=C2\SC(=S)N(CCCC(=O)N3CCN(C)CC3)C2=O)cc1	45*	2	-25	-8	0	-22
CN(C)CCNC(=O)c1cccc2ccc(-c3ccc(-c4ccccc4)cc3)nc12	10	70*	93*	-52	-9	-5
Nn1c(SCc2cccc(Br)c2)nnc1-c1ccncc1	7	0	12	2	1	21
